# Assay outcomes as filed in PubChem.
# Shown are actives, neighbours in structure and some others; about 2.8% of the full set was active somewhere.
# ATXN2 expr inh: ATXN2 expression inhibition; 360,000 compounds, 0.72% hits; Potency, µM (series often up to 57 µM), inactives show top-dose activity change, negative = inhibition, usual class: inhibitors; AID 1745845; HEK-293 ATXN2-luciferase reporter, luminescence, 24 h; also: % is scaled to controls: 0 for no effect and ±100 for the full control effect; nearly all actives have a fitted effect of over 55% in size
#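 qHTS (up to 57 uM final) was run with 24 h compound exposure of reporter cells at 37 °C. Each well was multiplexed: SteadyGlo luminescence measured ATXN2-luciferase expression after a fluorogenic Gly-Phe-AFC viability readout (25 uM final).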
# HTT aggregate: inhibitors of mutant huntingtin aggregate formation in PC12 cells | 220,000 compounds, 1.1% hits | PC12 HttQ103-GFP aggregates, Acumen cytometry, 40 h | Potency, µM (highest dose often 46.1 µM), for inactives: at the highest dose activity change, negative = inhibition, most hits filed as inhibitors; also: % is scaled to controls: 0 for no effect and ±100 for the full control effect; nearly all actives have a fitted effect of over 60% in size
#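 Steps: seed 1500 PC12 HTTQ103-GFP cells/well; add tebufenozide, 100 nM final; add compound titration; add ATPLite reagent; quantify GFP aggregates by laser scanning cytometry.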
# HepG2 tox-1: kills HepG2 cells in TGF-b inhibitor counter-screen. HepG2 CAGA-GFP viability, ATP luminescence, 18 h. 410,000 compounds, 0.76% hits. Potency, µM (highest dose often 46.1 µM), for inactives: at the top dose activity change, negative = cytotoxicity, actives largely listed as cytotoxic
#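 CellTiter-Glo luminescence gave cytotoxicity after 18 hours at 37 degrees C. The cells were HepG2 CAGA-GFP in 1% FBS DMEM, stimulated with 500 pg/mL TGF-beta after compound addition. %Activity was normalised to no-cell wells (complete cell-killing) and DMSO (no toxicity), and curves were fitted and classified.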
# ATXN viability: cell viability loss in ATXN counter-screen; S2 cells (HEK-293 line with an ATXN2-luciferase reporter) viability, CellTiter-Fluor protease fluorescence, 24 h; Potency, µM (series often up to 56.7 µM), most hits filed as cytotoxic; 400,000 compounds, 0.49% hits; AID 651635; also: nearly all actives have a fitted effect of over 40% in size
# TGFb SMAD3 inh: TGF-b pathway inhibition; HepG2 CAGA-GFP TGF-b/SMAD3 reporter, GFP fluorescence, 18 h; TGF-beta stimulated, 500 pg/mL final; Potency, µM (series often up to 46.1 µM), for inactives: top-dose activity, negative = inhibition, hits mostly inhibitors; 410,000 compounds, 1.2% hits; AID 588855; also: % is scaled to controls: 0 for no effect and ±100 for the full control effect; nearly all actives have a fitted effect of over 65% in size
#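 HEPG2 CAGA-GFP, 1000 cells/well; 2 h settle, 37 C; cpd via pin tool; TGF-b 500 pg/mL final; 18 h, 37 C; GFP imaging ex488/em500-530; %Activity normalised to -TGF-b and +DMSO controls; CRC fit, curve class.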
# HTT cytoprotect: protects HTT-Q103 PC12 cells, measured by ATP; PC12 HTT-Q103 induced, cytoprotection, ATP luminescence, 40 h; Potency, µM (top dose mostly 56.4 µM), for the others: cytoprotection (ATP increase), actives largely listed as activators; 230,000 compounds, 0.14% hits; AID 1471; also: % of control where 0% means no effect; nearly all actives have a fitted effect of over 45% in size
#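 Cells were plated at 1500 per well in phenol red-free DMEM with 5% equine and 5% calf serum. Tebufenozide (100 nM final) and compounds were added, then ATPlite reagent, and luminescence was read.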
# TGFb confirm: TGF-b pathway inhibition, cherry-pick retest. shares compounds with TGFb SMAD3 inh. HepG2 CAGA-GFP TGF-b reporter, GFP fluorescence, 18 h; cells stimulated with TGF-beta, 500 pg/mL. Potency, µM (series often up to 46.1 µM), without a hit: at the top dose activity, negative = inhibition, usual class: inhibitors. 1,600 compounds, 63% hits. AID 720534; also: % is scaled to controls: 0 for no effect and ±100 for the full control effect; nearly all actives have a fitted effect of over 65% in size
# HepG2 tox-2: HepG2 cytotoxicity, TGF-b inhibitor counterscreen. Potency, µM (series often up to 46.1 µM), for the others: top-dose activity, negative = cytotoxicity, actives largely listed as inhibitors. shares compounds with TGFb SMAD3 inh. 1,600 compounds, 27% hits. HepG2 CAGA-GFP viability, ATP luminescence, 18 h; cells stimulated with TGF-beta, 500 pg/mL; also: % is scaled to controls: 0 for no effect and ±100 for the full control effect; nearly all actives have a fitted effect of over 70% in size
# TGFb CCL64 inh: orthogonal confirmation of TGF-b inhibitors in CCL64 cells; shares compounds with TGFb SMAD3 inh; CCL64 CAGA-GFP reporter, TGF-b stimulated, GFP fluorescence, 18 h; 1,600 compounds, 41% hits; Potency, µM (series often up to 46.1 µM), for inactives: top-dose activity, negative = inhibition, hits mostly inhibitors; also: nearly all actives have a fitted effect of over 65% in size
# TGFb COP inh: validation of TGF-b inhibitors in HepG2 COP promoter reporter; Potency, µM (series often up to 46.1 µM), for the others: at the highest dose activity, negative = inhibition, usual class: inhibitors; HepG2 COP-GFP TGF-b reporter, GFP fluorescence, 18 h; cells stimulated by added recombinant TGF-beta; shares compounds with TGFb SMAD3 inh; 1,600 compounds, 3% hits; also: nearly all actives have a fitted effect of over 70% in size
# Numbers without * were called inactive; i = inactive; ? = inconclusive; . = no result given; [ ] = dose if it differs, or a comment. Calls follow the shape of the dose curve; as a rule, active = well fitted curve in the direction sought with a large enough effect; inconclusive = small, poorly fitted or top-dose-only effect, or another doubt; inactive = no such curve, though single readings can be large; an effect the other way counts as inactive or inconclusive. Potency is read from the fitted curve at half-maximal effect.
SMILES,ATXN2 expr inh,HTT aggregate,HepG2 tox-1,ATXN viability,TGFb SMAD3 inh,HTT cytoprotect,TGFb confirm,HepG2 tox-2,TGFb CCL64 inh,TGFb COP inh
COCCNc1nc(N)c([N+](=O)[O-])c(NC2CCCCC2)n1,-20%,.,-7%,i,0%,.,.,.,.,.
COc1ccccc1NS(=O)(=O)c1ccc(-c2cnc(C3CC3)o2)cc1,.,.,-24%,i,11µM*,.,?,?,?,4%
O=C(O)C[C@@H]1CCCc2ccccc2[C@H]1O,.,.,.,.,.,9%[1.9 µM],.,.,.,.
CCCCn1c(=N)n(CCOc2ccc(C)cc2)c2ccccc21,?,-32%,-97%,?,?,.,.,.,.,.
CCCc1cc(=O)n2[nH]cc(-c3ccc(Cl)cc3)c2n1,10µM*,.,11µM*,?,5µM*,.,26µM*,?,12µM*,87%
O=C(NCCc1cccs1)C1CC(c2ccccc2F)=NO1 (stereo unspecified),23%,7%[9.22 µM],3%,i,?,-3%[10 µM],-2%,7%,1%,1%
C[n+]1ccc(C(c2c[nH]c3ccccc23)c2cc[n+](C)c3ccccc23)c2ccccc21,.,.,-77%,.,?,.,.,.,.,.
CC(C)C[C@H]1CNC(=S)N1C[C@H]1CCCN1C[C@H](Cc1ccc(O)cc1)N1C[C@H](CC(C)C)N(CC2CCCCCC2)C1=S,?,.,-23%,10µM*,6.3µM*,.,4.6µM*,?,10µM*,25%
Cc1cccc(NCc2ccc(O)c3ncccc23)c1C,-27%,8%[9.22 µM],-12%,i,11µM*,13%[10 µM],10µM*,-23%,?,14%
COc1ccc(CN2C[C@H]3CCCN3c3cc(Br)ccc3S2(=O)=O)cc1,-7%,.,-20%,?,10µM*,.,8.2µM*,-3%,?,-22%
CCOc1ccc(S(=O)(=O)N2CCN(C(=S)NCc3ccco3)CC2)cc1,-4%,22%,-22%,i,8.9µM*,6%[10 µM],?,-1%,?,3%
COc1nc(C)cnc1NS(=O)(=O)c1cccnc1-c1ccc(-c2nnco2)cc1,-7%,.,.,.,.,.,.,.,.,.
O=C(CSc1cccc[n+]1[O-])Nc1ccccc1Oc1ccccc1,-43%,-6%,-22%,i,?,-18%,-10%,6%,4%,-4%
